Assay results taken from ChEMBL document CHEMBL3433997, “St. Jude Leishmania screening dataset” (2016).

Molecular target: Glucose transporter (Leishmania mexicana) (UniProt O61059)
Test: ST_JUDE_LEISH: Cytotoxicity at 2uM final concentration against transgenic Leishmania Mexicana promastigotes LmGT2 that are glucose transport deficient and complemented with the L. Mexicana glucose transporter 2. Activity is measured by DNA content using SYBR green in vitro
Type: functional

SMILES	inhibition [%]
c1cc(-c2cc3ccc(C4=NCCN4)cc3[nH]2)ccc1C1=NCCN1	0.39
Cc1cc(-c2ccc3occ(CCN)c3c2)cnc1N	1.13
CCCC(C)NC(=O)[C@H](Cc1ccccc1)NC(=O)c1ccc(O)c(-c2ccc(OC)cc2)c1 (stereo partly drawn)	3.9
CCCNCc1ccc(-c2ccc(CN(C(=O)c3nn(-c4ccccc4)nc3C)C3CC3)cc2)nc1	0.38
Cc1cc(C)c2ncc(C(=O)O)c(O)c2c1	3.9
Nc1c(Cl)cc(C(O)CNCCCCCOCCCc2ccc(O)c3ncccc23)cc1Cl (stereo not drawn)	97.5
NC1=NC(c2ccccc2)(c2ccccc2)C(=O)N1CCOc1ccccc1	2
COc1ccc2c(c1)[nH]c1c(C=Cc3ccccc3)nccc12	3.77
Cc1n[nH]c2ccc(-c3cc(OC[C@@H](N)Cc4ccccc4)cnc3-c3ccccc3OCc3cccc(F)c3)cc12	-0.42
Cc1nc2nc(N)nc(N)c2c(C)c1Cc1c(Cl)cccc1Cl	7.3
Cc1cc(-c2ccc(NC(=O)N3CCc4cc(Br)c(N5CCN(C)CC5)cc43)cc2)ccc1C#N	8.55
O=C(C1CCN(C(c2ccccc2)c2ccc(Cl)c(Cl)c2)CC1)N1CC=CC1 (stereo not drawn)	-0.23
CC1(C)S(=O)(=O)CC(O)CS1(=O)=O	2.49
O=C(Nc1cccc(CN2CCCN(Cc3cccc(F)c3)CC2)c1)c1ccc(Cl)c(Cl)c1	6.5
O=C(N[C@@H](CC1CCCCC1)C(=O)NC1CCCCCC1)c1ccc(O)c(-c2ccc(Cl)c(Cl)c2)c1	0.88
CCCCN1CCCC[C@H]1[C@@H](O)c1ccnc2ccc(OCC)cc12	3.68
CC(C)CCNc1nc(NCc2ccccc2)c2cc(O)ccc2n1	1.03
CC(C)N1CCC(N(Cc2ccc(-c3ccc(C(F)(F)F)cc3)cc2)C(=O)Cn2c(SCc3cccc(F)c3F)cc(=O)c3ccccc32)CC1	0.55
Cc1nc(N)nc(N)c1-c1ccc(Cl)cc1	2.37
COc1cc(Nc2ccnc3cc(-c4ccccn4)ccc23)cc(OC)c1OC	5.6
CCc1nc(N)nc(N)c1-c1ccccc1	3.69
Nc1c2c(nc3ccc(Oc4ccc(Cl)cc4)cc13)CCCC2	40.5
O=c1c2cccnc2sn1-c1ccccc1	0.72
